{"source": "PubChem BioAssay (NCATS)", "note": "Records with an inconclusive call do not appear. Where a call stands in place of a potency, no number is given. Activity calls are given as the source filed them. The call rests on the fitted dose curve; in most records, active means well fitted inhibition curve with a large enough effect; inconclusive means small, poorly fitted or top-dose-only effect; inactive means flat fitted curve, though single readings scatter.", "data": [{"system": "CP315", "assay": "qHTS profiling for inhibitors of Plasmodium falciparum proliferation (AID 504749); further: nearly all actives have a fitted effect of over 60% in size", "details": "P. falciparum in erythrocytes, SYBR Green DNA, 72 h; series mostly up to 28.7 µM", "method_in_brief": "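Each compound contacts P. falciparum-infected red blood cells for 72 h at 37 C; lysis buffer (Tris, EDTA, saponin, Triton X, SYBR Green I) is added and fluorescence measured next morning; values normalized to controls.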", "values": [{"molecule": "CCCOC(=O)c1ccccc1O", "Potency": "inactive"}, {"molecule": "COc1cc2c(cc1OC)[C@@H](Cc1cc(OC)c(OC)c(OC)c1)[N+](C)(CCCOC(=O)CC/C=C/CCC(=O)OCCC[N+]1(C)CCc3cc(OC)c(OC)cc3[C@H]1Cc1cc(OC)c(OC)c(OC)c1)CC2", "note": "(stereo partly specified)", "Potency": "inactive"}, {"molecule": "OC[C@H]1O[C@@](CO)(O[C@H]2O[C@H](CO)[C@@H](O)[C@H](O)[C@H]2O)[C@@H](O)[C@@H]1O", "Potency": "inactive"}, {"molecule": "CCC(Cc1c(I)cc(I)c(O)c1I)C(=O)O", "note": "(stereo unspecified)", "Potency": "inactive"}, {"molecule": "Nc1ncnc2c1ncn2CCOCP(=O)(O)O", "Potency": "inactive"}, {"molecule": "O=C(O)CCC/C=C\\C[C@@H]1[C@@H](/C=C/[C@@H](O)COc2cccc(Cl)c2)[C@H](O)C[C@@H]1O", "Potency": "inactive"}, {"molecule": "N=C(N)n1cccn1", "Potency": "inactive"}, {"molecule": "CCSc1ccc2c(c1)N(CCCN1CCN(C)CC1)c1ccccc1S2", "Potency": "inactive"}, {"molecule": "CC(C)c1nc(N(C)S(C)(=O)=O)nc(-c2ccc(F)cc2)c1/C=C/C(O)CC(O)CC(=O)O", "note": "(stereo unspecified)", "Potency": "inactive"}, {"molecule": "CCOC(C)OCC", "Potency": "inactive"}, {"molecule": "NCCN", "Potency": "inactive"}, {"molecule": "CC(CC=O)CCCC(C)(C)O", "note": "(stereo unspecified)", "Potency": "inactive"}, {"molecule": "CC(C)(COP(=O)(O)OP(=O)(O)OC[C@H]1O[C@@H](n2cnc3c(N)ncnc32)[C@H](O)[C@@H]1OP(=O)(O)O)C(O)C(=O)NCCC(=O)NCCS", "note": "(stereo partly specified)", "Potency": "inactive"}, {"molecule": "O=C1c2ccccc2CN2C(=O)c3ccccc3CN12", "Potency": "inactive"}, {"molecule": "O=C1c2ccccc2C(=O)C1c1ccc(F)cc1", "Potency": "inactive"}, {"molecule": "CNC(=O)C[C@@H](N)C(=O)N[C@@H](C(=O)N[C@@H]1C(=O)N2[C@@H]1SC(C)(C)[C@@H]2C(=O)O)c1ccc(O)cc1", "Potency": "inactive"}]}]}
